HIF-2a block – HIF-2a reporter inhibitors, primary screen, luminescence, 786-0 RCC cells; 786-0 RCC cells HIF-2a reporter, luciferase luminescence, overnight; inhibition, % at 18.8 µM; actives 0.72% (n = 360,000);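 active = inhibition of the luminescence signal of 40% or more relative to plate controls, in a single-dose primary screen at 18.75 µM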
TRPM1 prom inh – inhibitors of MITF-dependent TRPM1 promoter reporter, primary screen, cell-based, SK-MEL-5, single point, luciferase; actives 0.83% (n = 330,000); SK-MEL-5 TRPM1 promoter luciferase, 24 h; inhibition, % at 12.5 µM; AID 488899, 2010;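 active = mean inhibition across replicates of 60% or more, whatever share of single replicates reaches that level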
TROY signal inh – inhibitors of TROY-driven NF-kB signaling, primary screen, Q293 LMP1-TROYcd cells, NF-kB luciferase, uHTS. Q293 LMP1-TROYcd NF-kB luciferase reporter, 4 h. inhibition, % at 10 µM. actives 0.98% (n = 360,000);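 active = compounds whose plate-normalised and pattern-corrected inhibition of the luciferase reporter signal at the single screening dose is 50% or more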
EBV LMP1 NFkB – EBV LMP1-driven NF-kappaB luciferase reporter inhibitors, primary screen, cell-based, luminescence, single point; actives 0.69% (n = 350,000); inhibition, % at 12.5 µM; LMP1-induced NF-kappaB luciferase reporter cells; in the data active = inhibition above about 41%
Peg3 promoter – Peg3 promoter-driven luciferase inhibitors, primary screen, cell-based, HeLa, luciferase luminescence. HeLa PEG-Prom luciferase reporter, overnight. AID 588405, 2011. inhibition, % at 20 µM. actives 1.7% (n = 360,000);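 active = inhibition of at least 50% at 20 µM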
TWEAK Fn14 block – inhibitors of TWEAK-Fn14 signaling, primary screen, luciferase reporter cells, uHTS; TWEAK-stimulated Fn14 reporter cells, luciferase luminescence, 8 h; inhibition, % at 10 µM; actives 2% (n = 360,000); AID 1159606, 2016; in the data active = inhibition above about 50%
A number is an active result; . = inactive; / = no result given. Hits are enriched below; roughly 4% of the tested compounds scored in any of these assays.

SMILES	HIF-2a block	TRPM1 prom inh	TROY signal inh	EBV LMP1 NFkB	Peg3 promoter	TWEAK Fn14 block
COc1ccc(C(=O)Nc2ccccc2C(=O)Nc2ccc(C(=O)O)cc2)cc1	.	.	.	.	.	81.4
COc1cccc2c(C)nc(Nc3nc(CSc4nnc(C)s4)cc(=O)[nH]3)nc12	.	.	.	.	76	.
CCCC(=O)N1CCC1(C)C(=O)NS(=O)(=O)c1cc2c(cc1C)CCCS2(=O)=O (stereo not given)	.	/	.	/	.	.
CCN(CC)S(=O)(=O)c1cccc(-c2nnc(SCc3nc4ccccc4s3)o2)c1	.	.	57	.	.	.
CC(=O)Nc1ccnn1C1CCN(C(=O)c2cccc(C)c2C)CC1	.	.	.	.	.	.
CC(C)C[C@H]1CNC(=S)N1C[C@H]1CCCN1C[C@H](Cc1ccc(O)cc1)N1C[C@H](Cc2ccc(O)cc2)N(CC2CCCCCC2)C1=S	.	/	.	/	101.3	59.8
CCCCN(Cc1cc2cccc(C)c2[nH]c1=O)S(C)(=O)=O	.	.	.	.	.	.
COc1cc2[nH]c3c(N4CCN(c5ccccn5)CC4)ncnc3c2cc1OC	.	.	.	.	100.4	72.5
CC1CCCC(NC(=O)CCNC(=O)c2ccc(Cl)cc2)C1C (stereo not given)	.	.	.	.	.	.
O=C(NCCCN1CCOCC1)c1ccc2c(c1)N(Cc1ccc(F)cc1)CCS2	.	.	.	.	.	.
CCOC(=O)C1CCN(C2=NC(=O)/C(=C/c3ccc(Cl)cc3)S2)CC1	.	.	.	.	.	.
O=C(Nc1cccc(O)c1)c1cc(-c2ccc3c(c2)OCO3)on1	.	.	64.3	.	.	95.4
CC(C)COc1ccc(-c2nn(-c3ccccc3)cc2/C=C2/SC(=S)N(CC(=O)O)C2=O)cc1	.	.	87.7	.	.	.
CSc1ccc(/C=C/C(=O)NC(=O)c2ccccc2O)cc1	.	.	.	.	.	.
Cc1ccc(-c2nc3cc(NC(=O)C(C)C)ccc3o2)cc1C	.	.	80.3	.	.	86.2
Cc1nn(-c2ccccc2)c2c1C(c1ccc(O)c(O)c1)N1C(=N2)C(Nc2ccccc2)=Nc2ccccc21 (stereo not given)	.	.	.	.	.	.
Cc1ccc(-c2csc(Nc3ccccn3)n2)cc1	.	.	.	.	.	82
CCOC(=O)NC(=O)/C(C#N)=N\Nc1cccc(Cl)c1	.	.	56	.	.	.
CC(=O)c1ccc(-c2nc3c4ccccc4ccn3c2C(C)=O)o1	.	.	.	77.3	.	.
CCn1cc(C(=O)NCCCO)c(=O)c2cc(F)c(N3CCN(C)CC3)cc21	.	.	.	.	.	.
CCCS(=O)(=O)c1nnnn1-c1cccc(OC)c1	.	70.1	52.1	.	102.0	69.3
Cc1cccc(C)c1NC(=O)C1C(c2ccccc2)=Nc2ccccc2N1C(=O)c1cnccn1 (stereo not given)	.	/	/	/	/	/
COC(=O)c1nn(C)c(=O)[nH]c1=O	.	.	.	.	.	.
COc1cc(OC)cc(C(=O)NNC(=O)c2ccc3ccccc3n2)c1	.	.	57	.	.	.
Cc1ccc(-c2cn(-c3ccccc3)c(SCC(=O)NC3CCS(=O)(=O)C3)n2)cc1C (stereo not given)	.	.	51.9	.	.	.
SMILES	HIF-2a block	TRPM1 prom inh	TROY signal inh	EBV LMP1 NFkB	Peg3 promoter	TWEAK Fn14 block
CN(C(=O)c1cccc(NC(=O)Cc2ccc(NC(=O)C3CCCN(C(=O)CCc4ccccc4)C3)cc2)c1)C1CCCCC1 (stereo not given)	.	.	62.5	.	.	89.0
COc1cc(/C=C/c2ccc3cccc(O)c3n2)cc(OC)c1OC	.	78	.	.	95	.
S=c1[nH]c2ccc3ccccc3c2[nH]1	.	.	.	.	.	.
COc1ccc(-c2cc(C(=O)NC3CC3)c3ccccc3n2)cc1	.	.	.	.	.	.
COc1ccc(-n2c(Cc3cccn3C)nnc2SCC(=O)Nc2ccc(Cl)cc2)cc1	.	.	.	.	.	50
COc1ccc(-c2sc3cc(OC)ccc3c2-c2ccc(OCCN3CCCCC3)cc2)cc1	.	/	.	/	/	.
COc1ccc(-c2cc(NC=O)c3ncc(-c4ccc(OC)c(OC)c4)n3c2)cc1	.	/	.	/	.	.
COc1ccc(C(=O)CC(Nc2ccc([N+](=O)[O-])cc2)c2ccc(OC)cc2)cc1 (stereo not given)	.	.	.	.	.	.
O=C(NCCCc1ccccc1)[C@@H]1Cc2ccccc2CN1	.	.	.	.	.	.
COc1nc(Nc2nc3ccccc3c(=O)[nH]2)nc2ccc(C)cc12	.	.	.	50	98	55
Cc1ccc(-n2ncc(N(C)C)c(Cl)c2=O)cc1	.	.	.	.	.	55
CCOc1ccc(NS(=O)(=O)c2ccc(C(=O)N(CC)CC(=O)NCc3cccs3)cc2)cc1	.	.	.	.	.	.
CNC(CC(=O)c1ccc([N+](=O)[O-])cc1)C(Cl)(Cl)Cl (stereo not given)	93	90	.	.	101	.
CC(CCc1ccccc1)N1CCN(C)CC1 (stereo not given)	.	.	.	.	.	.
OC(COC(c1ccc(Cl)cc1)c1ccc(Cl)cc1)CN1CCN(c2ccccn2)CC1 (stereo not given)	.	.	.	.	.	.
Cn1cc(CNCc2cnc3ccccn23)c(-c2ccc(Oc3ccccc3)cc2)n1	.	.	.	.	.	.
Cc1cccc(-c2nc3cc(NC(=O)C4CCCO4)ccc3o2)c1 (stereo not given)	.	.	.	.	.	68.3
CCCOc1ccc(/C=N/Nc2ccccc2[N+](=O)[O-])c(OCCC)c1	.	.	.	.	.	55.7
O=C(Nc1nccs1)C1CC=CCC1C(=O)OCC(F)(F)C(F)F (stereo not given)	.	.	.	.	.	.
Cc1ccnc(NC(=O)c2ccccc2NC(=O)c2ccccc2)c1	.	.	.	.	.	.
CN(C)S(=O)(=O)c1cccc(NC(=O)COc2ccccc2C(=O)Nc2ccccc2)c1	.	/	.	.	.	51
Cc1csc(=O)n1CC(=O)OCC(=O)NNC(=O)c1ccc(Cl)cc1	.	.	.	.	.	.
COc1cc(CN2C[C@@H](CO)O[C@@H](n3cnc4c(N5CCCC5)ncnc43)C2)cc(OC)c1OC	.	/	.	/	.	.
C=CCNc1nc(Nc2ccc([N+](=O)[O-])cc2)nc(N2CCCC2)n1	.	.	.	.	56.0	.
CCOC(=O)c1cn2nc(N3CCCCC3)ccc2n1	.	.	71	59	.	89
COc1ccc2nc3n(c(=O)c2c1)-c1ncccc1C(=O)NC3CC(C)C (stereo not given)	.	/	.	.	.	76.3

Assay outcomes deposited in PubChem by several laboratories.
